# Pf growth 48h: Primary qHTS for delayed death inhibitors of the malarial parasite plastid, 48 hour incubation; hit rate 5.9% among 310,000; Potency, µM (highest dose often 28.7 µM), without a hit: top-dose activity change, negative = inhibition, most hits filed as inhibitors; P. falciparum luciferase growth in erythrocytes, 48 h; active = well fitted inhibition curve with a large enough effect; inconclusive = small, poorly fitted or top-dose-only effect, or another doubt; inactive = no such curve, though single readings can be large or run the other way; also: potency is read from the fitted curve at half-maximal effect; % is scaled to controls: 0 for no effect and ±100 for the full control effect
#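 First compound was added to culture medium, then infected red cells at 0.1% parasitemia and 2% hematocrit (final). After incubation at 37 C under 5% CO2, luciferase detection reagent was dispensed and light output recorded.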
# Pf growth 96h: Primary qHTS for delayed death inhibitors of the malarial parasite plastid, 96 hour incubation; AID 504834, 2011; P. falciparum luciferase reporter growth, 96 h; Potency, µM (doses to about 28.7 µM), for inactives: at the highest dose activity change, negative = inhibition, most hits filed as inhibitors; hit rate 6.9% among 320,000; active = well fitted inhibition curve with a large enough effect; inconclusive = small, poorly fitted or top-dose-only effect, or another doubt; inactive = no such curve, though single readings can be large or run the other way; also: potency is read from the fitted curve at half-maximal effect; % is scaled to controls: 0 for no effect and ±100 for the full control effect
#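 Compounds incubated with erythrocytes infected by luciferase-expressing P. falciparum (2% hematocrit, 0.05% parasitemia final) for 96 hours, 37 C in 5% CO2. Growth inhibition scored as decreased luciferase luminescence.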
# CHX counter: Cycloheximide Counterscreen for Small Molecule Inhibitors of Shiga Toxin | AID 2314, 2010 | max response, % | hit rate 12% among 300,000 | cell reporter, cycloheximide protein synthesis inhibition counterscreen; in the data active = max response mostly above about 13%, no sharp cut-off; inactive = mostly below about 14%; also: read at 38.3 µM for the half of the compounds with a filed dose; 0% is about no effect
# NS1 inh: qHTS Assay for Inhibitors of Influenza NS1 Protein Function. Potency, µM (highest dose often 46.1 µM), for the others: top-dose activity, positive = more growth. hit rate 0.4% among 270,000; also: potency is read from the fitted curve at half-maximal effect; actives are rising curves; nearly all actives have a fitted effect of over 50% in size
#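 OD600 was taken as the measure of yeast growth restored by compound in an NS1-expressing S. cerevisiae strain. Cells had been washed out of glucose medium and diluted 1:100 into galactose -URA medium, pH 6.0.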
# Shiga toxin inh: A qHTS for Small Molecule Inhibitors of Shiga Toxin; Vero cells, Shiga toxin protein synthesis inhibition reporter; inhibition, % at 38.7 µM; hit rate 9.2% among 290,000; AID 2315, 2010; in the data active = inhibition mostly above about 28%, no sharp cut-off; inactive = mostly below about 43%; also: 0% is about no effect
# SARS PLP yeast: qHTS of Yeast-based Assay for SARS-CoV PLP; hit rate 0.19% among 330,000; AID 485353, 2010; S. cerevisiae expressing SARS-CoV PLpro, growth rescue; Potency, µM (titrated, usually from 32.9 µM), without a hit: top-dose activity, positive = growth rescue, actives largely listed as activators; also: potency is read from the fitted curve at half-maximal effect; 0% is about no effect; nearly all actives have a fitted effect of over 55% in size
# * = called active by the depositor; i = inactive; ? = inconclusive; / = not tested or not shown; [ ] = remark or other dose. In the library only some 21% were active in any assay of this set; here they are far more common. Unless noted, calls follow the shape of the full dose curve.
SMILES,Pf growth 48h,Pf growth 96h,CHX counter,NS1 inh,Shiga toxin inh,SARS PLP yeast
COc1ccc(-c2noc(C3CCCN(C(=O)c4ccccc4)C3)n2)cc1 (configuration not stated),122.0%,-3.3%,32.3*,-13.0%,43.3*,-2.0%
CC(OC(=O)C1CC2CCCC(C1)C2=O)C(=O)Nc1cccc([N+](=O)[O-])c1 (configuration not stated),/,/,/,/,/,1.0%
N/C(=N/OC(=O)c1cccc([N+](=O)[O-])c1)c1cccc([N+](=O)[O-])c1,31.4%,24.3%,-5.5,-5.5%,24.8,0.4%
Cc1ccc(C23CC4CC(CC(C(N)=O)(C4)C2)C3)cc1,29.7%,?,-3.0,-7.7%,-10.6,-2.7%
CCC/C(O)=C1\C(=O)CCCC1=NCCc1c(C)[nH]c2ccccc12,-19.2%,-20.8%,-1.9,-0.2%,-1.2,-1.5%
O=C(CCS(=O)(=O)c1ccc(Br)cc1)NC1CCCCCC1,-5.0%,11.7µM*,9.7,-3.7%,-3.9,13.4%
C=CCN(C(=O)c1csnn1)C(C(=O)NCc1ccc(F)cc1)c1sccc1C (configuration not stated),-1.4%,-0.1%,-1.9,18.0%,-3.3,1.1%
CCn1cc(CN2CCC(n3nccc3NC(=O)CCCc3ccccc3)CC2)cn1,?,3.5%,0.7,-6.1%,-5.5,7.7%
COc1ccc(C(=O)/C=C/C(=O)N(Cc2ccccc2)C(C(=O)NC2CCCCC2)c2ccncc2)c(O)c1 (configuration not stated),?,10.0%,-1.2,-1.4%,-16.6,-29.3%
Cc1ccc(S(=O)(=O)N(CC(=O)N2CCCC2)C2CCCCC2)cc1,?,11.7µM*,-2.8,0.8%,-1.2,1.6%
N=C(N)N1CCN(Cc2ccccc2)CC1,70.7%,?,1.3,-4.3%,7.0,0.3%
COCCNC(=O)C1(S(=O)(=O)c2ccccc2)CC=CC1,38.5%,37.6%,12.8*,-5.1%,25.3,2.0%
CCn1c(C)c(C2=CCN(S(=O)(=O)c3ccccc3)CC2)c2ccccc21,?,?,-3.8,18.1%,33.5,-6.2%
CCC(=O)N1CCN(c2ccc(NC(=O)c3ccc([N+](=O)[O-])o3)cc2Cl)CC1,?,14.2%,-22.6,/,-34.6,-23.7%
O=C(CSc1ccc(-c2ccco2)nn1)NC1CCCCC1,19.9%,46.3%,12.4,/,25.2,-1.7%
O=C(Nn1cnc2ccccc2c1=O)C1CCCCC1,16.4%,?,6.1,5.6%,-3.3,-6.7%
O=C(NNc1ccccc1Br)C(O)(c1cccc(C(F)(F)F)c1)c1cccc(C(F)(F)F)c1,2.62µM*,2.33µM*,-2.6,0.6%,-4.4,-5.2%
COc1ccc(/C=N/Nc2ncnc3scc(-c4ccccc4)c23)cc1OC,/,10.4µM*,2.0,?,-0.3,-3.2%
CC(C)Cn1c(-c2ccc(Br)cc2)c[nH]c1=S,-20.2%,-17.3%,-4.7,/,11.3,4.5%
Cc1ccc(/C(N)=N/OC(=O)C23CC4CC(CC(C4)C2)C3)cc1,35.1%,?,22.8*,-40.3%,101.5*,-6.1%
CCCN(Cc1ccccc1)C(=S)Nc1ccc(OCC)cc1,18.7%,41.8%,19.2*,/,25.4,-0.6%
CCOc1ccc(NC(=O)CCN2CCN(C)CC2)cc1,12.1%,0.0%,-3.3,-17.9%,-11.9,12.9%
CCCOc1ccc2nc(C)c(CCC)c(SC(=N)N)c2c1,1.17µM*,6.57µM*,1.2,0.2%,-3.5,0.2%
COc1ccc2nc(NC(=O)c3ccoc3C)sc2c1,70.7%,7.1%,48.2*,-7.9%,37.6*,-12.5%
OC(COC(c1ccc(Cl)cc1)c1ccc(Cl)cc1)CN1CCc2ccccc2C1 (configuration not stated),?,2.62µM*,-2.6,-39.4%,18.5,-37.2%
COc1ccc(-c2ccc(OC)c(C3C4C=CCCC4(C)C(=O)N3Cc3ccccc3)c2)cc1 (configuration not stated),/,/,5.9,/,-2.6,/
O=S(=O)(/N=C(/Nc1ccc(Cl)c(S(=O)(=O)N2CCOCC2)c1)c1ccc(F)cc1)c1ccccc1,?,43.5%,-3.1,5.3%,-16.3,?
Cc1ccc(-c2cc(Cc3ccncc3)c(=O)[nH]n2)cc1,6.9%,24.8%,11.5*,-0.2%,6.6,1.0%
CC(=O)OCC(=O)[C@H]1CC[C@H]2[C@@H]3CCC4=CC(=O)CC[C@]4(C)[C@H]3CC[C@]12C,?,?,-3.1,5.0%,-1.5,0.5%

# Screens deposited in PubChem BioAssay by National Center for Advancing Translational Sciences (NCATS).
